Giardia kill – Giardia lamblia killing; Giardia lamblia trophozoite viability; 340,000 compounds, 0.15% hits; activity change, % at 7.66 µM, hits read low; AID 540267; in the data active = activity change below about -80%; inconclusive = between about -30% and that limit;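 note: parasites exposed to compound for two days anaerobically before the ATP read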
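Viability, read as ATP luminescence: trophozoites at 100 cells/well, compound added, 48 hrs anaerobic at 37 deg C, then 15-30 min room-temperature development before reading.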
Vif-APOBEC3F blk – Vif-A3F binding inhibition | HeLa A3F-eYFP + Vif (tagged APOBEC3F with the HIV-1 protein that degrades it), YFP fluorescence increase | Potency, µM (doses to about 46.1 µM) | 390,000 compounds, 0.2% hits | AID 602313; note: nearly all actives have a fitted effect of over 65% in size
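HeLa cells stably expressing Vif plus C-terminally eYFP-tagged A3F were seeded, incubated overnight at 37 deg C, dosed with compound, incubated overnight again at 37 deg C. Yellow fluorescence (Ex 488/Em 500-530) reported blocked Vif-mediated A3F-eYFP degradation.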
IL-1B inflam inh – blocks inflammasome-driven IL-1 beta release; THP-1 LPS/ATP IL-1B secretion, AlphaLISA, 16 h; active compounds read low; activity change, % at 57.5 µM; 360,000 compounds, 4.7% hits; AID 743279; in the data active = activity change below about -50%; inconclusive = mostly about -30% to -49%
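Secreted IL-1B measured by AlphaLISA bead assay after 16 h compound exposure of THP-1 cells; compounds (final up to 57.5 uM) added 1 h before LPS (250 ng/mL) and ATP (1.25 mM) stimulation; lower signal means less secretion.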
SW480 rereplic – DNA re-replication induction in SW480 cells; SW480 DNA re-replication, Hoechst DNA content imaging, 48 h; Potency, µM (highest dose often 46.1 µM), actives largely listed as activators; 340,000 compounds, 1.8% hits; AID 624297; note: nearly all actives have a fitted effect of over 55% in size
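DNA re-replication was detected as more nuclei of elevated Hoechst intensity after 48 hr exposure to compound (23 nL pinned per well of 250 cells).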
MCF10A rerep – DNA re-replication induction in MCF 10a cells; 350,000 compounds, 2.9% hits; AID 624296; Potency, µM (top dose mostly 46.1 µM), usual class: activators; MCF 10A DNA re-replication, Hoechst nuclear intensity, 48 h; note: nearly all actives have a fitted effect of over 50% in size
Vif-A3G inh – blocks the Vif interaction with human APOBEC3G | Q9HC16 | HeLa A3G-eYFP + Vif (tagged APOBEC3G with the HIV-1 protein that degrades it), YFP fluorescence, overnight | Potency, µM (top dose mostly 46.1 µM), hits mostly inhibitors | 410,000 compounds, 0.076% hits | AID 602310; note: nearly all actives have a fitted effect of over 60% in size
Target sequence (Q9HC16 whole entry, looked up): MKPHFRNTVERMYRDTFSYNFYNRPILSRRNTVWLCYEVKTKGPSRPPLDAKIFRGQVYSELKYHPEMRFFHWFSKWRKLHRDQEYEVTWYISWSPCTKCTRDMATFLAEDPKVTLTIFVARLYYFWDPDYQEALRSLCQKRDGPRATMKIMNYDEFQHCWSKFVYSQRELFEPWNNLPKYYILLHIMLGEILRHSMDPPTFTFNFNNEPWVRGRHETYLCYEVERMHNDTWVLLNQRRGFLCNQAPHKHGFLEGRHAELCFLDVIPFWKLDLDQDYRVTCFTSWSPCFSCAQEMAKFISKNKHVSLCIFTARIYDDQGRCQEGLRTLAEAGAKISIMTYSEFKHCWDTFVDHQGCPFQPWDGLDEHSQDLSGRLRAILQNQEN
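HeLa cells stably expressing Vif and C-terminally eYFP-tagged A3G, seeded overnight at 37 deg C, then exposed to compound by pintool overnight at 37 deg C. Rise in yellow fluorescence (Ex 488/Em 500-530, Acumen) marks blocked Vif-driven A3G degradation.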
Hits are given with their value; [ ] = remark or other dose. Hits are enriched below; roughly 6.9% of the tested compounds scored in any of these assays. Unless noted, calls come from the whole dose curve; as a rule, active = well fitted curve in the direction sought with a large enough effect; inconclusive = small, poorly fitted or top-dose-only effect, or another doubt; inactive = no such curve, though single readings can be large; an effect the other way counts as inactive or inconclusive.

How did C=CCn1c(SCC(=O)NCCCC)nc2scc(-c3ccco3)c2c1=O do in these assays?
Giardia kill: inactive; Vif-APOBEC3F blk: inactive; IL-1B inflam inh: -68; SW480 rereplic: inactive; MCF10A rerep: inactive; Vif-A3G inh: inactive

How did CC(CSC(=O)c1ccccc1)C(=O)N1C[C@@H](Sc2ccccc2)C[C@H]1C(=O)O (stereo not given in full) do in these assays?
SW480 rereplic: inactive; MCF10A rerep: inactive

What do the screens show for `CC1(C)CC(Nc2ccc(C(F)(F)F)cc2[N+](=O)[O-])CC(C)(C)N1`?
Giardia kill: inactive; Vif-APOBEC3F blk: inactive; IL-1B inflam inh: -52; SW480 rereplic: inactive; MCF10A rerep: inactive; Vif-A3G inh: inactive

How did C[N+]12CCCC[C@@H]1CCC(=C(c1cccs1)c1cccs1)C2 (stereo not given in full) do in these assays?
SW480 rereplic: inactive; MCF10A rerep: inactive

How did CCC(=O)Nc1ccc(C=C(C(C)=O)C(C)=O)cc1 do in these assays?
Giardia kill: inactive; Vif-APOBEC3F blk: inactive; IL-1B inflam inh: inactive; SW480 rereplic: inactive; MCF10A rerep: 16µM; Vif-A3G inh: inactive

What do the screens show for `CCc1cc(=O)[nH]c(SCc2nc(-c3cccc(Cl)c3)no2)n1`?
Vif-APOBEC3F blk: inactive; Vif-A3G inh: inactive

Results for OC(CNCC1(N2CCCCC2)CCCCC1)COc1ccc(Cl)cc1Cl (stereo not given) ?
Giardia kill: inactive; Vif-APOBEC3F blk: inactive; IL-1B inflam inh: -90.6; SW480 rereplic: inconclusive; MCF10A rerep: inconclusive; Vif-A3G inh: inactive

Results for COc1ccc(-c2ccc3oc(-c4ccsc4)c(-c4ccc(OC)cc4)c3c2)cc1 ?
Giardia kill: inactive; Vif-APOBEC3F blk: inactive; IL-1B inflam inh: inactive; SW480 rereplic: inactive; MCF10A rerep: inactive; Vif-A3G inh: inactive

How did CC(=O)Nc1ccc(/C=C/c2ccnc3ccccc23)cc1 do in these assays?
Vif-A3G inh: inactive

Results for CSc1cccc(CN2CCCC(C(=O)Nc3cccc(-n4cccn4)c3)C2)c1 (stereo not given) ?
Giardia kill: inactive; Vif-APOBEC3F blk: inactive; IL-1B inflam inh: -66; SW480 rereplic: 16µM; MCF10A rerep: inconclusive; Vif-A3G inh: inactive

What do the screens show for `N#CC1=C(N)Oc2c(ccc3cccnc23)C1c1cccnc1` (stereo not given)?
Giardia kill: inactive; Vif-APOBEC3F blk: inactive; IL-1B inflam inh: inactive; SW480 rereplic: 2.6µM; MCF10A rerep: 8.2µM; Vif-A3G inh: inconclusive

What do the screens show for `O=c1c2ccccc2ncn1-c1ccc([N+](=O)[O-])cc1[N+](=O)[O-]`?
Giardia kill: inconclusive; Vif-APOBEC3F blk: inactive; IL-1B inflam inh: -64; SW480 rereplic: inconclusive; MCF10A rerep: inconclusive; Vif-A3G inh: inactive

Results for Cc1cccc(Cn2c(=O)n3nc(-c4ccccc4)nc3c3ccccc32)c1 ?
Vif-APOBEC3F blk: inactive; Vif-A3G inh: inactive

Results for O=C(NC1(C(F)(F)F)NC(=O)N(CCc2ccccc2)C1=O)c1ccccc1Cl (stereo not given) ?
Vif-APOBEC3F blk: inactive; Vif-A3G inh: inactive

What do the screens show for `COc1cccc(CNCc2ccc(OC)cc2OC)c1`?
Giardia kill: inactive; Vif-APOBEC3F blk: inactive; IL-1B inflam inh: -56.5; SW480 rereplic: inactive; MCF10A rerep: inactive; Vif-A3G inh: inactive

Results for Cc1nc2c(C(=O)NC(C)c3ccccc3)cnn2c(C)c1Cc1ccccc1 (stereo not given) ?
Vif-APOBEC3F blk: inactive; Vif-A3G inh: inactive

What do the screens show for `CC(C)(C)c1cc(C(=O)NNc2cccc(Cl)c2)n(Cc2ccccc2)n1`?
Giardia kill: inactive; Vif-APOBEC3F blk: inactive; IL-1B inflam inh: -68; SW480 rereplic: inactive; MCF10A rerep: inconclusive; Vif-A3G inh: inactive

How did CCN(CC)C(=O)c1sc2c(c1C)c(=O)n(-c1ccc(C)c(C)c1)c(=O)n2Cc1cc(=O)n2c(C)cccc2n1 do in these assays?
Vif-APOBEC3F blk: inactive; Vif-A3G inh: inactive

Results for COc1ccc(-c2cc(C(F)(F)F)nc(N3CCN(C)CC3)n2)cc1OC ?
Giardia kill: inactive; Vif-APOBEC3F blk: inactive; IL-1B inflam inh: inactive; SW480 rereplic: inactive; MCF10A rerep: inactive; Vif-A3G inh: inactive

Results for N/C(=N\OC(=O)C12CC3CC(CC(C3)C1)C2)c1ccncc1 ?
Giardia kill: inactive; Vif-APOBEC3F blk: inactive; IL-1B inflam inh: inactive; SW480 rereplic: inactive; MCF10A rerep: inconclusive; Vif-A3G inh: inactive

Results for Cc1cccc(Nc2cc(C)nc3ccccc23)c1 ?
Giardia kill: inactive; Vif-APOBEC3F blk: inactive; IL-1B inflam inh: -91; SW480 rereplic: inactive; MCF10A rerep: inactive; Vif-A3G inh: inactive

Results for O=C(CCN1C(=O)/C(=C\c2ccccc2F)SC1=S)N1CCOCC1 ?
Vif-APOBEC3F blk: inactive; IL-1B inflam inh: inactive; Vif-A3G inh: inactive

How did CC1CN(c2snnc2C=C2C(=O)OC(C)(C)OC2=O)CC(C)O1 (stereo not given) do in these assays?
Giardia kill: inactive; Vif-APOBEC3F blk: inactive; IL-1B inflam inh: -80; SW480 rereplic: inactive; MCF10A rerep: inactive; Vif-A3G inh: inactive

How did C=C1C(=O)[C@]23C[C@H]1CC[C@H]2[C@]1(C)[C@@H](OC(C)=O)CC[C@@](C)(C(=O)O)[C@H]1C[C@@H]3OC(C)=O do in these assays?
IL-1B inflam inh: -99; Vif-A3G inh: inconclusive

Results for N#C/C(=C(/O)COc1ccc(Cl)cc1)c1nc2ccccc2s1 ?
Giardia kill: inactive; Vif-APOBEC3F blk: inactive; IL-1B inflam inh: inactive; SW480 rereplic: inactive; MCF10A rerep: 16µM; Vif-A3G inh: inactive

How did COc1cccc(-c2cc(C(F)(F)F)nc(N3CCCCC3)n2)c1 do in these assays?
Giardia kill: inactive; Vif-APOBEC3F blk: inactive; IL-1B inflam inh: inactive; SW480 rereplic: inactive; MCF10A rerep: 16.4µM; Vif-A3G inh: inactive

Results for O=C(Nc1ccc(Oc2ccccc2)cc1)c1ccc(F)c(S(=O)(=O)N2CCN(c3ccccc3F)CC2)c1 ?
Vif-APOBEC3F blk: inactive; Vif-A3G inh: inactive

How did c1ccc(-n2nnnc2Sc2ncnc3sc4c(c23)CCCC4)cc1 do in these assays?
Giardia kill: inactive; Vif-APOBEC3F blk: inactive; IL-1B inflam inh: inactive; SW480 rereplic: inconclusive; MCF10A rerep: 21µM; Vif-A3G inh: inactive

What do the screens show for `O=C(COc1ccc(Cl)cc1Cl)NCC1(N2CCOCC2)CCCCC1`?
Giardia kill: inactive; Vif-APOBEC3F blk: inactive; IL-1B inflam inh: -64.8; SW480 rereplic: inactive; MCF10A rerep: inconclusive; Vif-A3G inh: inactive

High-throughput results deposited in PubChem by National Center for Advancing Translational Sciences (NCATS).
